This passage reports Potency and activity (max response) results from PubChem BioAssay (NCATS).

Where “and” joins values, the source holds several entries; their conditions need not be identical. Equal values may be shown once. Results filed as inconclusive are left out. A call without a number means that no potency is given here. Values without a mark were called inactive. Calls of active or inactive are those of the source. Calls follow the shape of the dose curve; as a rule, active = well fitted curve in the direction sought with a large enough effect; inconclusive = small, poorly fitted or top-dose-only effect, or another doubt; inactive = no such curve, though single readings can be large; an effect the other way counts as inactive or inconclusive. Where a SMILES comes first, the peptide text is derived from it. Bridges are numbered along the chain shown (N, C = ends). [ ]: non-standard residue; d: D form. hArg = N=C(N)NCCCC[C@H](N)C(=O)O; Mpa = O=C(O)CCS

Cytochrome P450 3A7 (Homo sapiens), sequence (P24462 whole entry, looked up): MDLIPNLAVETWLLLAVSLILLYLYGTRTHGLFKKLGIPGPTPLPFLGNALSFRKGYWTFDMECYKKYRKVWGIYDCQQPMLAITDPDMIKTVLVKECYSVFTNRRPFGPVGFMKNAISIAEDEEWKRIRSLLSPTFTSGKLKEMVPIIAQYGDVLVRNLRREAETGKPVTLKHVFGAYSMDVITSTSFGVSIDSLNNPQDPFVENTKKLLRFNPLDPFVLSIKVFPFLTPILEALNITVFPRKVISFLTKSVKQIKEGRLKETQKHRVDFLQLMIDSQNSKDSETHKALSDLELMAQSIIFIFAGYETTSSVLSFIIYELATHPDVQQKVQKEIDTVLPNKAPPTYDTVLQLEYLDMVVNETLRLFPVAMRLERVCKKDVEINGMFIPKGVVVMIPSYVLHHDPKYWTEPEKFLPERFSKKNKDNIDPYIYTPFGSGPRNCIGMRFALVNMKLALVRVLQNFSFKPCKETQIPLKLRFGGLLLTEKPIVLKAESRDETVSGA

The target in the first assay is Cytochrome P450 3A7 (Homo sapiens) (UniProt P24462). As to the kind of experiment: Cytochrome P450 family 3 subfamily A member 7 (CYP3A7) small molecule antagonists: luciferase biochemical qHTS assay (AID 1963596). Also: nearly all actives have a fitted effect of over 40% in size. Conditions: P450-Glo CYP3A7 enzyme luminescence, 1 h; series mostly up to 57.4 µM. The procedure, abridged:
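Luminescence read-out (relative luminescence units) after 20 min with detection reagent, which stops the reaction. Enzyme, proluciferin substrate and compound preincubated 10 min, RT; NADPH regeneration system then started 1 h reaction. Ketoconazole as positive control.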
For orientation: In qHTS, concentration-response curves come from the screen itself.
On to `O=C1CC2(CCCC2)CC(=O)N1`, for which the Potency entry was “inactive”.
Still for that read-out and setting: under `CCO/C([O-])=N/c1c[n+](N2CCOCC2)no1` stands “inactive”.
On to `CO/N=C(/C(=O)N[C@@H]1C(=O)N2C(C(=O)[O-])=C(C[n+]3ccn4ncccc43)CS[C@H]12)c1nsc(N)n1`, for which the Potency result was “inactive”.
Regarding `CN1C(=O)c2ccccc2C1=O`, the Potency entry was “inactive”.
In the case of `CCN(CC)S(=O)(=O)c1ccc(C(=O)O)cc1`, the Potency entry was “inactive”.
On the same count and under the same terms, with `CCN1CC(CCN2CCOCC2)C(c2ccccc2)(c2ccccc2)C1=O` (stereo not given) the entry was “inactive”; with `CO[C@@H]1[C@@H](O[C@@H]2O[C@H](C)[C@@H](O[C@H]3C[C@@](C)(O)[C@@H](O)[C@H](C)O3)[C@H](N(C)C)[C@H]2O)[C@@H](CC=O)C[C@@H](C)[C@@H](O[C@@H]2CC[C@H](N(C)C)[C@@H](C)O2)/C=C/C=C/C[C@@H](C)OC(=O)C[C@H]1OC(C)=O`, “inactive”; with `CC(CN(C)C)C(C)(O)Cc1ccc(Cl)cc1` (stereo not given), “inactive”.
Same read-out and setting: under `O=C(Nc1cccnc1)c1cc(-c2ccnc(F)c2)ccc1OCc1ccccc1` stands “inactive”.
For `Cl/C(=C\n1cncn1)c1ccc(Cl)cc1Cl`, the Potency entry was “inactive”.
`CC(C)C(=O)Nc1cccc(C(F)(F)F)c1`: the Potency entry was “inactive”.
On the same count and under the same terms, with `O=C(O)c1[nH]n(-c2ccc(S(=O)(=O)O)cc2)c(=O)c1N=Nc1ccc(S(=O)(=O)O)cc1` the entry was “inactive”; with `CC(C)NCC(O)c1ccc2ccccc2c1` (stereo not given), “inactive”.
On the same count and under the same terms, under `COc1cc2nc(Cl)nc(N)c2cc1OC` stands “inactive”; under `Nc1ncnc(Nc2ccccc2)n1`, “inactive”; under `O=C(O)c1cn(C2CC2)c2cc(Cl)c(F)cc2c1=O`, “inactive”.
For `Cc1cc(-n2nc3ccc(Cl)cc3n2)c(O)c(C(C)(C)C)c1`, the Potency entry is “inactive”.
Still for that read-out and setting: under `CCOC(=O)C(C#N)=C(c1ccccc1)c1ccccc1` stands “inactive”.
For the compound `O=C(O)[C@@H]1CSCN1`, the Potency entry was “inactive”.
Same read-out and setting: with `Nc1ccncc1N` the entry was “inactive”; with `O=C(NCC(=O)N1CC[C@H](NC2CCC(O)(c3ccc(-c4ncccn4)cn3)CC2)C1)c1cccc(C(F)(F)F)c1` (stereo not given in full), “inactive”; with `Cc1ccc(C(=O)C(C)CN2CCCCC2)cc1` (stereo not given), “inactive”.
The same measure, in the same setting: under `O=C(NN1CCCC1)NS(=O)(=O)c1ccc(Cl)cc1` stands “inactive”; under `Nc1ncnc2c1ncn2Cc1c(F)cccc1Cl`, “inactive”.
Same read-out and setting: under `CCCCCCCCCCCCCCCC(=O)OC(C)C` stands “inactive”; under `CCCCCC(C)N` (stereo not given), “inactive”.
As for `N#Cc1cccc(-c2c[nH]c3ncnc(N4CCOCC4)c23)c1`, the Potency entry was “inactive”.
On the same count and under the same terms, with `CO/N=C(\C(=O)N[C@@H]1C(=O)N2C(C(=O)O)=C(CSc3nc(=O)c(O)nn3C)CS[C@H]12)c1csc(N)n1` the entry was “inactive”; with `CC(C)(C)NCC(O)COc1ccc(NC(=O)NC2CCCCC2)cc1` (stereo not given), “inactive”.
Same read-out and setting: with `CC(N)CCCC(C)(C)O` (stereo not given) the entry was “inactive”; with `NC(=O)[C@@H]1CSSCCC(=O)N[C@@H](CCCCN=C(N)N)C(=O)NCC(=O)N[C@@H](CC(=O)O)C(=O)N[C@@H](Cc2c[nH]c3ccccc23)C(=O)N2CCC[C@H]2C(=O)N1` ([Mpa][hArg]GDWPC-NH2; disulfide 1-7), “inactive”; with `CN(C)C(=O)CNC(=O)Cc1ccccc1`, “inactive”.
The same measure, in the same setting: under `Oc1c(I)cc(Cl)c2cccnc12` stands “inactive”.
As for `CCOc1cc2ncc(C#N)c(Nc3ccc(F)c(Cl)c3)c2cc1NC(=O)/C=C/CN(C)C`, the Potency entry was “inactive”.
The same measure, in the same setting: under `CCCCN(CCN(CCCC)C(=O)N1CCOCC1)C(=O)N1CCOCC1` stands “inactive”; under `COP(=O)(OC)OC(c1ccc(Cl)cc1)P(=O)(OC)OC` (stereo not given), “inactive”; under `CC(=O)c1cc2ccccc2s1`, “inactive”.
Same read-out and setting: with `NS(=O)(=O)c1ccc(C(=O)O)cc1` the entry was “inactive”; with `Nc1ccn([C@@H]2O[C@H](CO)[C@@H](O)C2(F)F)c(=O)n1`, “inactive”.
With `CC1c2ccccc2CN1NC(=O)c1ccc(Cl)c(S(N)(=O)=O)c1` (stereo not given), the Potency result was “inactive”.

System in a further assay: not listed separately
As to the kind of experiment: Cellular viability qHTS for adrenocortical cancer (ACC) cell line SW-13 (AID 1963989). Also: nearly all actives have a fitted effect of over 65% in size. Also: potency is read from the fitted curve at half-maximal effect.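 As to activity (max response): cells grown in serum-free medium with ITS supplement.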 Conditions: SW-13 ACC cells viability, CellTiter-Glo, 48 h; activity (max response): stronger effect = lower value. An outline of the steps:
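48 h treatment, SW-13 in ITS/DMEM serum-free; doses up to 46 uM; readout CellTiter-Glo luminescence; curve fit four-parameter logistic.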
As for `CCO/C([O-])=N/c1c[n+](N2CCOCC2)no1`, the activity (max response) was -2.98%.
For the compound `CO/N=C(/C(=O)N[C@@H]1C(=O)N2C(C(=O)[O-])=C(C[n+]3ccn4ncccc43)CS[C@H]12)c1nsc(N)n1`, the activity (max response) was -7.2%.
In the case of `CCN(CC)S(=O)(=O)c1ccc(C(=O)O)cc1`, the activity (max response) was -2.24%.
Same read-out and setting: under `CCN1CC(CCN2CCOCC2)C(c2ccccc2)(c2ccccc2)C1=O` (stereo not given) stands 1.41%; under `CO[C@@H]1[C@@H](O[C@@H]2O[C@H](C)[C@@H](O[C@H]3C[C@@](C)(O)[C@@H](O)[C@H](C)O3)[C@H](N(C)C)[C@H]2O)[C@@H](CC=O)C[C@@H](C)[C@@H](O[C@@H]2CC[C@H](N(C)C)[C@@H](C)O2)/C=C/C=C/C[C@@H](C)OC(=O)C[C@H]1OC(C)=O`, -1.59%; under `O=C(Nc1cccnc1)c1cc(-c2ccnc(F)c2)ccc1OCc1ccccc1`, 13.4%.
As to `Cl/C(=C\n1cncn1)c1ccc(Cl)cc1Cl`, the activity (max response) is 2.66%.
With `CC(C)C(=O)Nc1cccc(C(F)(F)F)c1`, the activity (max response) was 14.2%.
As to `O=C(O)c1[nH]n(-c2ccc(S(=O)(=O)O)cc2)c(=O)c1N=Nc1ccc(S(=O)(=O)O)cc1`, the activity (max response) is 6.82%.
On the same count and under the same terms, under `CC(C)NCC(O)c1ccc2ccccc2c1` (stereo not given) stands 8.99%; under `COc1cc2nc(Cl)nc(N)c2cc1OC`, 1.23%.
Still for that read-out and setting: with `Nc1ncnc(Nc2ccccc2)n1` the figure was 3.3%; with `O=C(O)c1cn(C2CC2)c2cc(Cl)c(F)cc2c1=O`, 13.4%.
For the compound `Cc1cc(-n2nc3ccc(Cl)cc3n2)c(O)c(C(C)(C)C)c1`, the activity (max response) was 9.75%.
Still for that read-out and setting: under `CCOC(=O)C(C#N)=C(c1ccccc1)c1ccccc1` stands -5.89%.
Same read-out and setting: under `O=C(O)[C@@H]1CSCN1` stands -7.21%; under `Nc1ccncc1N`, -0.994%.
Consider `Cc1ccc(C(=O)C(C)CN2CCCCC2)cc1` (stereo not given), for which the activity (max response) is -5.23%.
As for `O=C(NN1CCCC1)NS(=O)(=O)c1ccc(Cl)cc1`, the activity (max response) is 2.56%.
The same measure, in the same setting: under `Nc1ncnc2c1ncn2Cc1c(F)cccc1Cl` stands 6.36%.
For `CCCCCCCCCCCCCCCC(=O)OC(C)C`, the activity (max response) is 6.75%.
As for `CCCCCC(C)N` (stereo not given), the activity (max response) is 17.9%.
Still for that read-out and setting: under `N#Cc1cccc(-c2c[nH]c3ncnc(N4CCOCC4)c23)c1` stands 9.94%.
Same read-out and setting: with `CO/N=C(\C(=O)N[C@@H]1C(=O)N2C(C(=O)O)=C(CSc3nc(=O)c(O)nn3C)CS[C@H]12)c1csc(N)n1` the figure was 16.1%; with `CC(C)(C)NCC(O)COc1ccc(NC(=O)NC2CCCCC2)cc1` (stereo not given), 5.25%.
For the compound `CC(N)CCCC(C)(C)O` (stereo not given), the activity (max response) is 18.8%.
Take `NC(=O)[C@@H]1CSSCCC(=O)N[C@@H](CCCCN=C(N)N)C(=O)NCC(=O)N[C@@H](CC(=O)O)C(=O)N[C@@H](Cc2c[nH]c3ccccc23)C(=O)N2CCC[C@H]2C(=O)N1` ([Mpa][hArg]GDWPC-NH2; disulfide 1-7): the activity (max response) was 17.5%.
The same measure, in the same setting: with `CN(C)C(=O)CNC(=O)Cc1ccccc1` the figure was -6.74%.
Take `CCOc1cc2ncc(C#N)c(Nc3ccc(F)c(Cl)c3)c2cc1NC(=O)/C=C/CN(C)C`: the Potency is 0.631 µM (active).
`CCCCN(CCN(CCCC)C(=O)N1CCOCC1)C(=O)N1CCOCC1`: the activity (max response) is 13.7%.
The same measure, in the same setting: with `COP(=O)(OC)OC(c1ccc(Cl)cc1)P(=O)(OC)OC` (stereo not given) the figure was -0.893%.
On the same count and under the same terms, under `CC(=O)c1cc2ccccc2s1` stands 15.3%.
`NS(=O)(=O)c1ccc(C(=O)O)cc1`: the activity (max response) was 11.4%.
On the same count and under the same terms, with `Nc1ccn([C@@H]2O[C@H](CO)[C@@H](O)C2(F)F)c(=O)n1` the figure was -35% and -42.2%.
Take `CC1c2ccccc2CN1NC(=O)c1ccc(Cl)c(S(N)(=O)=O)c1` (stereo not given): the activity (max response) was -11.8%.
